# Data published in PubChem BioAssay (NCATS).
# Records with an inconclusive call do not appear. Where a call stands in place of a potency, no number is given. The source made the active and inactive calls. Unless noted, calls come from the whole dose curve; as a rule, active = well fitted curve in the direction sought with a large enough effect; inconclusive = small, poorly fitted or top-dose-only effect, or another doubt; inactive = no such curve, though single readings can be large; an effect the other way counts as inactive or inconclusive.
# Tests used:
# [1] = test system: Zika virus NS2B-NS3 protease (linked construct); assay: Primary screen NINDS Rhodamine qHTS for Zika virus inhibitors (AID 1347160); settings: purified NS2B-NS3 protease, Rhodamine110 substrate fluorescence; series mostly up to 112 µM; note: nearly all actives have a fitted effect of over 55% in size; note: potency is the fitted concentration of half-maximal effect
# In short: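 Purified NS2B-NS3 protease with the NS2B hydrophilic domain joined by a flexible linker (25 nM) in 10 mM Tris-HCl pH 8.0, 0.01% Tween 20, preincubated 15 min at RT with compound; Rhodamine110 peptide substrate 1.5 µM; fluorescence change over 15 min; 4-parameter Hill fit.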
# [2] = OV-SAHO Cancer Cell Toxicity qHTS against the NCATS CANVASS Library (AID 1347348); settings: OV-SAHO viability, CellTiter-Glo luminescence, 72 h; series mostly up to 38.3 µM; note: nearly all actives have a fitted effect of over 55% in size; note: potency is the fitted concentration of half-maximal effect
# In short: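 Cells were seeded at 1000 per well, allowed 4 h at 37 degrees C/5% CO2, then pin-treated with an 11-point compound series. After 72 h, viability was read as CellTiter-Glo luminescence following 15min at room temperature.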
# [3] = qHTS for Activators of p53 Stress Response Pathway screened against the NCATS CANVASS Library (AID 1347388); settings: p53RE-bla HCT-116, beta-lactamase reporter, 16 h; series mostly up to 46.1 µM
# In short: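 Beta-lactamase reporter driven by p53 response elements in HCT-116 cells, read as the 460 nm/530 nm emission ratio after CCF4 loading, following 16 h of exposure to an 11-point series. Cell viability was measured in the same wells by CellTiter-Glo luminescence.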
# [4] = qHTS assay for small molecule disruptors of mitochondrial membrane potential screened against the NCATS CANVASS Library (AID 1347389); settings: HepG2 mitochondrial membrane potential, m-MPI red/green ratio, 1.5 h; series mostly up to 46.1 µM; note: nearly all actives have a fitted effect of over 60% in size
# In short: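 HepG2 cells (2,000/well) plated overnight, then exposed to compounds in 11-point qHTS series for 1 h at 37C before 30 min Mito-MPS dye; depolarization read as fall in red aggregate (590 nm) to green monomer (535 nm) fluorescence.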
# [5] = qHTS for activators of Nrf2/ARE signaling pathway screened against the NCATS CANVASS Library (AID 1347391); settings: ARE-bla HepG2, beta-lactamase reporter, 16 h; series mostly up to 46.1 µM; note: nearly all actives have a fitted effect of over 60% in size
# In short: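 ARE-bla HepG2 beta-lactamase reporter cells exposed to compounds for 16 h at 37C; CCF4 substrate 2 h, fluorescence at ex 405 nm, em 460/530 nm. Viability by CellTiter-Glo luminescence.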
# [6] = Vero-766 cells viability qHTS against the NCATS CANVASS Library: Counterscreen for Zika virus inhibition assay (AID 1347394); settings: Vero 766 viability, CellTiter-Glo luminescence, 72 h; series mostly up to 46.1 µM; note: nearly all actives have a fitted effect of over 60% in size; note: potency is the fitted concentration of half-maximal effect
# In short: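 Vero 766 cells (1000/well), without Zika virus, were exposed to compounds for 72 h at 37C. Viability was measured by CellTiter Glo luminescence. Media-only wells served as 100% inhibition.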
# [7] = A2780 Cisplatin Sensitive Ovarian Cancer Cell Toxicity qHTS against the NCATS CANVASS Library (AID 1347353); settings: A2780 ovarian cancer viability, ATPLite luminescence, 72 h; series mostly up to 46.1 µM; note: nearly all actives have a fitted effect of over 60% in size; note: potency is the fitted concentration of half-maximal effect
# In short: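 A2780 cells, 750/well, settled 4 h at 37 °C, then treated with an 11-point compound series for 72 h. Viability was read as ATPLite luminescence after 10 min at room temperature, with bortezomib as control.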
# [8] = qHTS for Antimalaria activity screened against the NCATS CANVASS Library (AID 1347380); note: nearly all actives have a fitted effect of over 40% in size; note: potency is the fitted concentration of half-maximal effect;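 for activity change, negative = inhibition: Plasmodium falciparum strain Dd2 asexual parasites grown in red blood cells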; settings: P. falciparum Dd2 growth, SYBR Green fluorescence, 72 h; series mostly up to 28.7 µM
# In short: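 Red blood cells infected with P. falciparum Dd2 (2.5% hematocrit final, 0.3% parasitemia) were exposed to compounds in an 11-point qHTS series for 72 hr at 37C under 5% O2 and 5% CO2. Lysis buffer with SYBR Green was then added for 18 hr, and fluorescence was read at 485/535 nm.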
# [9] = test system: Zika virus NS2B-NS3 protease (linked); assay: 384 well plate NINDS AMC confirmatory qHTS for Zika virus inhibitors (AID 1347163); settings: Recombinant NS2B-NS3 protease, Ac-VKTGKR-AMC fluorescence; series mostly up to 100 µM; note: potency is the fitted concentration of half-maximal effect; nearly all actives have a fitted effect of over 50% in size
# In short: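 Linked NS2B-NS3 protease (final 5 nM, 30 nM or 60 nM) was preincubated with compounds (final up to 1 mM) for ~15 minutes. Ac-VKTGKR-AMC substrate (final 30 microM) then reacted for 25 minutes at room temperature in the dark. Fluorescence (ex 355/em 460 nm) was normalized to no-enzyme and no-inhibitor controls.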
# [10] = test system: Zika virus NS2B-NS3 protease (linked construct); assay: 384 well plate NINDS Rhodamine confirmatory qHTS for Zika virus inhibitors (AID 1347164); settings: rhodamine-110 peptide substrate fluorescence; series mostly up to 1 mM;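 note: fluorescence from protease cleavage of Ac-LKRR-rhodamine 110 substrate; potency is the fitted concentration of half-maximal effect; nearly all actives have a fitted effect of over 65% in size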
# In short: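 Linked NS2B-NS3 protease (final 5, 30 or 60 nM) preincubated ~15 minutes with compounds, then 10 microM Ac-LKRR-Rhodamine 110 added. Fluorescence (485/538 nm) read after 25 minutes at room temperature, normalized to no-enzyme and no-inhibitor controls.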
# [11] = molecular target: Glutathione peroxidase 1 (Homo sapiens) (UniProt P07203); assay: Primary qHTS Assay for Inhibitors of Recombinant Selenoprotein Glutathione Peroxidase 1 (GPX1) (AID 1845191); settings: recombinant GPX1, GR-coupled NADPH fluorescence, 15 min; series mostly up to 48.8 µM; note: nearly all actives have a fitted effect of over 65% in size
# In short: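 10 nM GPX1 + cpd, 30 min RT; start w/ 1 mM GSH, 0.5 mM cumene hydroperoxide, 0.5 mM NADPH, 100 nM GR, 0.01% BSA; buffer 50 mM Tris-HCl pH 7.5, 2 mM EDTA, 150 mM NaCl; Fl 340/450, 0 & 15 min.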
# [12] = qHTS drug screen for cell cycle checkpoint inhibitors in PARPi-resistant BRCA-mutant ovarian cancer cell lines. (AID 1963452; calls by dose curve); settings: PEO1/OlaR viability, CellTiter-Glo luminescence, 96 h, stronger effect = lower value
# In short: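 PEO1, PEO4 and PEO1/OlaR ovarian cancer cells, 600 per well, exposed 96 h at 37C to a dilution series. Viability read by CellTiter-Glo luminescence, normalized to DMSO and empty wells; activity summarized as Z-AUC.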
# [13] = qHTS assay to identify inhibitors of the type 1 interferon - major histocompatibility complex class I in skeletal muscle: Counter screen cell viability and HiBit confirmation (AID 1347412); settings: iHSKM muscle cells + IFN-b, HiBiT or CellTiter-Glo, 24 h, at 45.9 µM (top of the series); note: nearly all actives have a fitted effect of over 60% in size
# In short: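 CRISPR HLA-B*08:01-HiBit immortalized human myoblasts (C25cl48) stimulated with 4 ng/ml IFN-beta and compounds (12-point 1:3, top 46 uM final) for 24 h at 37 C. Duplicate plates read by HiBit lytic luminescence or CellTiter Glo ATP.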
# [14] = Confirmatory screen NINDS Rhodamine qHTS for Zika virus inhibitors (AID 1347161); settings: purified enzyme assay, Rhodamine110 substrate fluorescence, 15 min; series mostly up to 114 µM
# In short: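 Enzyme (25 nM, linked NS2B-NS3) was preincubated 15 min with compound in 10 mM Tris-HCl pH 8.0, 0.01% Tween 20. Rhodamine110 substrate (1.5 microM) was then added and fluorescence read at start and after 15 min.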
# Sequence of Glutathione peroxidase 1 (Homo sapiens) (P07203 whole entry, looked up): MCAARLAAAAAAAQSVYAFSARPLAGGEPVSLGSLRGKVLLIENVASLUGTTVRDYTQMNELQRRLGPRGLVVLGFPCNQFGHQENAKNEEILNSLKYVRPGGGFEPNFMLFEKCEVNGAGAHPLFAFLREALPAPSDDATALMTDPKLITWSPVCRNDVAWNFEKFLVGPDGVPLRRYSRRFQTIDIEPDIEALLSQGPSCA
compound,measurement,setting,value
C[C@@H]1CC[C@]2(C(=O)O)CC[C@]3(C)C(=C2[C@H]1C)CC[C@@H]1[C@@]2(C)CC[C@H](O)C(C)(C)[C@@H]2CC[C@]13C,Potency,[1],34.9 µM (active)
same,Potency,[2],11.8 µM (active)
same,Potency,[3],inactive
same,Potency,[4],inactive
same,Potency,[5],inactive
same,Potency,[6],18.6 µM (active)
C=CC(C)(C)C(=O)[C@@H](C)[C@@H]1CC[C@@](C)(C=C)O1,Potency,[2],inactive
same,Potency,[7],inactive
same,Potency,[8],inactive
same,Potency,[3],inactive
same,Potency,[5],inactive
same,Potency,[6],inactive
COc1cc(C(=O)O)ccc1NC(=O)[C@@H]1N[C@@H](CC(C)(C)C)[C@](C#N)(c2ccc(Cl)cc2F)[C@H]1c1cccc(Cl)c1F,Potency,[9],31.6 µM (active)
same,Potency,[10],5.62 µM (active)
same,Potency,[11],inactive
same,Z-AUC,[12],2.81 (inactive)
same,Z-AUC,[12]; measured here: PEO1 parental Z-AUC,1.51
same,Z-AUC,[12]; measured here: PEO4 Z-AUC,1.24
same,"activity change, negative = inhibition",[13]; HiBiT,-14.1% (inactive)
same,"activity change, negative = inhibition",[13]; Viability,-6.71% (inactive)
COc1cc([C@@H]2c3cc4c(cc3C[C@@]3(O[C@@H]5O[C@H](CO)[C@@H](O)[C@H](O)[C@H]5O)COC(=O)[C@H]23)OCO4)cc(OC)c1OC,Potency,[1],44 µM (active)
same,Potency,[2],inactive
same,Potency,[7],0.0372 µM (active)
same,Potency,[4],inactive
Cc1cc(C)c(O)c(C(=O)CC2CC(=O)NC(=O)C2)c1,Potency,[1],inactive
same,Potency,[8],2.98 µM (active)
CCCCc1nn2c(=O)cc(COC(=O)c3ccc(NC(=O)c4ccccc4Cl)cc3)nc2s1,Potency,[14],44.7 µM (active)
COC1C(C)OC(OCC23C[C@@H]4[C@H](C)CC[C@H]4C4(C=O)CC2C=C(C(C)C)C34C(=O)O)[C@@H](O)[C@H]1O (some centres undefined),Potency,[2],inactive
same,Potency,[7],inactive
same,Potency,[8],inactive
same,Potency,[3],inactive
same,Potency,[6],inactive
C=C1[C@@]2(C)CC3C4(C)CCC(O)C(C)(C)C4CCC3(C)[C@]1(C(=O)OC)C(=O)C(C)(O)C2=O (some centres undefined),Potency,[2],inactive
same,Potency,[7],inactive
same,Potency,[8],inactive
same,Potency,[3],inactive
same,Potency,[4],inactive
same,Potency,[5],inactive
same,Potency,[6],inactive
C/C(=C\[C@H](C)C(=O)C[C@H](O)CC1CC(=O)NC(=O)C1)[C@@H]1OC(=O)CCCC/C=C/C[C@@H](O)[C@@H]1C,Potency,[1],inactive
same,Potency,[7],2.35 µM (active)
same,Potency,[8],4.72 µM (active)
C/C=C/[C@H]1[C@H]2C(=O)c3c(O)c(C)c(O)c(C)c3[C@]1(C(=O)O)C(=O)C=C2C,Potency,[2],inactive
same,Potency,[7],inactive
same,Potency,[8],inactive
same,Potency,[3],inactive
same,Potency,[4],inactive
same,Potency,[5],inactive
same,Potency,[6],inactive
